Source: PubChem
FLuc modulator: counter-screen for miR-21 project: firefly luciferase inhibitors or activators; purified FLuc, Km substrates, luminescence inhibition; Potency, µM (series often up to 57.5 µM), for the others: at the highest dose activity change, negative = inhibition, actives largely listed as inhibitors; actives 6.9% (n = 360,000);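 also: plate controls were vehicle for no effect and reference inhibitor for full effect; nearly all actives have a fitted effect of over 55% in size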
Target sequence (P08659 whole entry, looked up): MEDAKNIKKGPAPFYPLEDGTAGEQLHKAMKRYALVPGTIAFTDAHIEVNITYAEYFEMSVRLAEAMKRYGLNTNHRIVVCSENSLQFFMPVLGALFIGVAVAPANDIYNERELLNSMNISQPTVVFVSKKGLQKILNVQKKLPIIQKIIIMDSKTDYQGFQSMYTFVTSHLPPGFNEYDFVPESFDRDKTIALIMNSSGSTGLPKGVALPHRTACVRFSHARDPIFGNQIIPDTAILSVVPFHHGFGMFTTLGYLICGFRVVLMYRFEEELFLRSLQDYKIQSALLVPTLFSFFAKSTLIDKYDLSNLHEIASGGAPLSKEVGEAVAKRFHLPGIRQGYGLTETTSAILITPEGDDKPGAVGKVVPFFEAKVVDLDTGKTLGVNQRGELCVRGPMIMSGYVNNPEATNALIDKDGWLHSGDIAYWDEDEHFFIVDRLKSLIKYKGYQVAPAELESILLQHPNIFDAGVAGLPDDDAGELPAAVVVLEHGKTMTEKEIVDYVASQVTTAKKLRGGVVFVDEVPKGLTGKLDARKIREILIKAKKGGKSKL
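Purified P. pyralis luciferase (10nM final) with 10uM D-luciferin and 10uM ATP (Km levels) in 50mM Tris acetate pH 7.5, 10mM Mg acetate, 0.01% Tween-20, 0.05% BSA; qHTS 6-point titration, ~60 µM downward; luminescence read.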
ELG1 DNA repair: ELG1-dependent DNA repair inhibition; HEK293T ELG1-luciferase reporter, luminescence, 16 h; DNA damage induced by 5-fluorouridine; actives 2.3% (n = 330,000); Potency, µM (series often up to 46.1 µM), inactives show at the top dose activity change, negative = inhibition, most hits filed as inhibitors; also: % is scaled to controls: 0 for no effect and ±100 for the full control effect; nearly all actives have a fitted effect of over 55% in size
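DMSO vehicle served as the neutral condition. Each well held 2,000 cells given 5-fluorouridine plus compound; after 16 hr at 37 °C/5% CO2, ONE-Glo was added and luciferase measured 30 min later.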
Rab9 prom act: Rab9 promoter activation | Huh7 Rab9 promoter-luciferase reporter, luminescence, 24 h | Potency, µM (series often up to 9.22 µM), for the others: at the highest dose activation, negative = inhibition, hits mostly activators | actives 2.8% (n = 320,000) | AID 485297; also: % of control where 0% means no effect; nearly all actives have a fitted effect of over 60% in size
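Steps: seed 1500 Huh7 Rab9-luc cells per well, rest 2 h at 37 °C; add compound in DMSO; incubate 24 h; add luciferase reagent, 10 min ambient; read luminescence.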
SMN2 splice enh: enhancers of SMN2 splice variant expression; HEK293 SMN2-luciferase splicing reporter, luminescence, 30-36 h; actives 2.8% (n = 210,000); Potency, µM (top dose mostly 46.1 µM), for inactives: at the highest dose activity change, positive = activation, usual class: activators; AID 1458; also: % of control where 0% means no effect; nearly all actives have a fitted effect of over 55% in size
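qHTS luciferase splicing reporter: luminescence rises when SMN2 exon 7 is included in transfected HEK293 cells. Compound exposure lasted 30-36 h at 37C, with 4.5 mM final sodium butyrate as control, followed by a ONE-Glo read.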
NPC1 prom act: activators of NPC1 promoter. Huh7 NPC1 promoter luciferase reporter, 24 h. Potency, µM (titrated, usually from 9.22 µM), for inactives: at the top dose activation, actives largely listed as activators. actives 2.4% (n = 320,000). AID 485313; also: % of control where 0% means no effect; nearly all actives have a fitted effect of over 60% in size
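Compounds in DMSO were transferred onto Huh7 NPC1-luciferase reporter cells pre-incubated 2 h; after 24 h at 37 °C, Amplite reagent was dispensed and luminescence recorded 10 min later.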
ELG1 genotoxic: induces genotoxicity in HEK293T cells with luciferase-tagged ELG1; HEK293T ELG1-luciferase reporter, luminescence, 16 h; Potency, µM (top dose mostly 46 µM), for inactives: top-dose activity change, positive = activation, hits mostly activators; actives 1.3% (n = 330,000); AID 504466; also: % of control where 0% means no effect; nearly all actives have a fitted effect of over 60% in size
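Luminescence read-out: rising ELG1-luciferase signal, reflecting elevated ELG1 protein under genetic stress, flags genotoxic compounds. Cells were treated for 16 hr at 37 °C before ONE-Glo detection.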
The depositor's hits bear a star; u = inconclusive; x = not tested or not shown; [ ] = dose if it differs, or a comment. Most compounds without a hit are left out; they make up all but 9.4% or so of the library. Calls follow the shape of the dose curve; as a rule, active = well fitted curve in the direction sought with a large enough effect; inconclusive = small, poorly fitted or top-dose-only effect, or another doubt; inactive = no such curve, though single readings can be large; an effect the other way counts as inactive or inconclusive. Potency is read from the fitted curve at half-maximal effect.

SMILES	FLuc modulator	ELG1 DNA repair	Rab9 prom act	SMN2 splice enh	NPC1 prom act	ELG1 genotoxic
O=C(O)c1cc(/C=C/c2ccc(N3CCOCC3)c([N+](=O)[O-])c2)nc2ccccc12	1.2µM*	u	u	x	u	u
COCc1cc(C)[nH]c(=O)c1C(=O)NC12CC3CC(CC(C3)C1)C2	-5%	18µM*	-22%	x	-12%	-7%
O=C(Nc1nnc(-c2ccncc2)s1)C1CCCO1 (configuration not stated)	-11%	u	14%	u	13%	1%
Cc1nc(-n2nc(C)c(Cc3ccccc3Cl)c2C)sc1C(=O)N1CCCCC1C (configuration not stated)	-1%	x	x	x	x	x
CCn1cnc2c(=O)oc3ccc(S(=O)(=O)Nc4ccc(OC)cc4)cc3c21	1%	x	x	-2%	x	x
CC(=O)c1cccc(NC(=O)/C=C/c2ccc([N+](=O)[O-])s2)c1	-2%	u	-36%	-82%	-35%	2.9µM*
Cc1ccc(-n2ncc3c(NCc4ccco4)ncnc32)cc1C	13µM*	u	3.5µM*	16µM*	2.8µM*	u
O=C(CSc1nc2ccccc2c(=O)n1CCC(=O)N1CCCCC1)NCc1ccccc1	0%	15µM*	-4%	-10%	-4%	-4%
O=C(O)c1ccc(-c2ccc(/C=c3/sc4nc5ccccc5n4c3=O)o2)cc1Cl	19µM*	8%	12%	x	5%	0%
C=CCOC(=O)N[C@@H](c1cccs1)C(C(C)=O)C(C)=O	x	x	x	-5%	x	x
Cn1c(-c2nonc2N)nc2ccccc21	3%	-2%	-2%	x	0%	-5%
CCCn1c(=S)[nH]c2sc3c(c2c1=O)CCCC3	15µM*	-7%	2%	x	0%	-16%
CC(C)(C)c1cc(C(C)(C)C)c2oc(=O)c(-c3nc4ccc(C(=O)O)cc4[nH]3)cc2c1	u	x	-2%	x	0%	x
O=C(CSc1nnc(NC(=O)c2ccccc2Cl)s1)Nc1ccc2c(c1)oc1ccccc12	0.95µM*	u	u	35µM*	3.5µM*	u
Cc1ccc(C(=O)c2c(C)oc3c2C(=O)C(=O)c2ccccc2-3)cc1	-15%	u	3%	-109%	-14%	-5%
Cc1cccc(NC(=S)N/N=C/c2cccc(O)c2)c1C	u	18µM*	-31%	x	-26%	-4%
CC(=O)Nc1nnc(/C=C/c2cccc([N+](=O)[O-])c2)s1	5%	4%	20%	x	10%	1%
CCc1ccc(NC(=O)C(NS(=O)(=O)c2cccs2)C(C)C)cc1 (configuration not stated)	0%	x	x	-53%	x	x
COc1ccc2nc(NC(=O)Nc3ccccc3)sc2c1	0.48µM*	u	0.71µM*	0.89µM*	u	u
Cc1cc(C)nc(Nc2n[nH]c(-c3ccccc3Br)n2)n1	9.5µM*	u	u	81%	u	18µM*
CCOC(=O)c1c(C)c(C(=O)Nc2ccc(N(C)C)cc2)c(C)n1CC	15µM*	0%	4%	-7%	-13%	4%
Cc1ccc(CNC(=O)Cn2cc3c(n2)-c2c(oc(C(=O)N4CCOCC4)c2C)CC3)cc1	3%	x	x	x	x	x
C/C=C/c1ccc(OC)cc1	x	x	x	7%	x	x
CCOC(=O)N1CCN(Cc2nc3cc(NC(=O)c4ccc(F)cc4)ccc3n2C(C)C)CC1	-4%	x	x	x	x	x
COc1ccc(-c2c(C)nn3c(-c4ccccc4)cc(C)nc23)cc1	-2%	u	-11%	-17%	-4%	-6%
SMILES	FLuc modulator	ELG1 DNA repair	Rab9 prom act	SMN2 splice enh	NPC1 prom act	ELG1 genotoxic
CCCN(CCC)C(=O)c1ccc2nc(-c3ccc(OC)c(OC)c3)c(-c3ccc(OC)c(OC)c3)nc2c1	0%	12µM*	0%	x	-4%	-1%
O=C(N/N=C/c1cccc(F)c1)c1c(O)c2ccccc2[nH]c1=O	4%	u	u	-22%	u	u
Nc1nn2c(-c3ccccc3)cc(=O)[nH]c2c1N=Nc1ccc(O)cc1	6.7µM*	u	-1%[1.84 µM]	-44%	-2%	-11%
COc1cc(/C=N/n2cnnc2)ccc1OCc1ccccc1	-12%	-6%	-17%	8%	-3%	4%
COc1ccc(-c2cc(-c3nnc(-c4ccncc4)o3)c3ccccc3n2)cc1	2.7µM*	u	-4%	-6%[1.84 µM]	-4%	0%
COc1cccc(/C=C/C(=O)OCC(=O)c2c[nH]c3ccccc23)c1	0%	u	10%	x	-3%	0%
CCC(C(=O)NCCc1ccc(Cl)cc1)n1ccc2cc(S(=O)(=O)N3CCCCC3)ccc21 (configuration not stated)	2%	x	x	x	x	x
Cc1ccc(-c2cc(C(=O)N3CCCC3)c3ccccc3n2)s1	5.4µM*	u	4%[1.84 µM]	x	18%	15%
Cc1ncc(CO)c(CO)c1O	5%	22%	-5%	6%[20.6 µM]	-3%	2%
Cc1ccc(Cn2c(=O)c3ccccc3n3c(-c4ccccc4)nnc23)cc1	-2%	x	x	x	x	x
O=C(NCc1ccccc1)c1cnc(Cl)c(Cl)c1	-1%	12%	12%	x	-2%	4%
CCOC(=O)c1ccc(NC(=O)/C=C/c2cccs2)cc1	11µM*	u	u	u	u	-1%
c1ccc(-n2cnc3ccccc32)cc1	u	u	20%	-16%	13%	-13%
Clc1ccc(C2=Nc3cc(Cl)ccc3OC2)cc1	7.6µM*	u	u	u	u	u
CCOC(=O)c1cnc(N(C)C)nc1SC(=N)N	x	x	x	-12%[9.22 µM]	x	x
COc1ccc(CSc2nc3ccncc3n2Cc2nc(-c3ccc(OC)c(OC)c3)oc2C)cc1	4.8µM*	x	x	u	x	x
Fc1ccc2nc(Nc3nc4cc5c(cc4s3)OCO5)sc2c1	6µM*	u	2µM*	11µM*	2.5µM*	13µM*
COc1ccc(/C=N/NC(=O)c2c(Br)cnn2C)c2ccccc12	-2%	13%	-2%	x	1%	1%
COc1ccc(N2CCN(C(=O)CCS(=O)(=O)c3ccc4c(c3)NC(=O)C(C)S4)CC2)cc1 (configuration not stated)	-2%	-10%	-6%	x	1%	-5%
COc1cc(SC)ccc1C(=O)Nc1ccon1	13µM*	u	2.8µM*	u	u	u
C[C@@H](C(=O)O)c1ccc(C(=O)c2ccccc2)s1	x	x	x	16%[20.6 µM]	x	x
CCOC(=O)c1sc(CS(=O)(=O)c2ccc(Cl)cc2)nc1C	-5%	16%	-3%	x	-3%	0%
